According to the supplement of paper PMC6555819:

What was measured:
Assay in all cases: PBM binding z-score (relative to random genomic background probes); higher = stronger binding; sequences stand for … in GC…GCGATTGACAGCGTAGAATGAAGG
[1] = test system: FXR:RXRa (NR concentration 270 nM, RXRa partner concentration 90 nM)
Outline: (§1)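 Probes were double-stranded and carried 34-nt variable regions with direct-repeat seeds, single-nucleotide variants, half-site ablations and random human genomic background sequences, printed on custom Agilent 4×180K protein-binding microarrays. Arrays were incubated 1 h with ligand-free nuclear receptor dimers in PBS pH 7.4, 2% milk, 0.02% Triton X-100, 1 mM DTT, 0.2 mg/mL BSA and 0.4 mg/ml salmon testes DNA. Antibodies against each partner (one per run) detected binding, and scanned fluorescence was regression-normalized. Binding z-scores use the random background probes as reference.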

[2] = test system: LXRa:RXRa (NR concentration 270 nM, RXRa partner concentration 90 nM)
Outline: as §1

[3] = test system: LXRa homodimer (NR concentration 270 nM)
Outline: as §1

[4] = test system: LXRb homodimer (NR concentration 270 nM)
Outline: as §1

[5] = test system: PPARa:RXRa (NR concentration 270 nM, RXRa partner concentration 90 nM)
Outline: as §1

[6] = test system: PPARg:RXRa (NR concentration 180 nM, RXRa partner concentration 90 nM)
Outline: as §1

[7] = test system: PPARg:RXRa 270nM:90nM, anti-RXR (NR concentration 270 nM, RXRa partner concentration 90 nM)
Outline: as §1

[8] = test system: PPARg:RXRa 30nM:10nM, anti-RXR (NR concentration 30 nM, RXRa partner concentration 10 nM)
Outline: as §1

[9] = test system: PPARg:RXRa 90nM:30nM, anti-RXR (NR concentration 90 nM, RXRa partner concentration 30 nM)
Outline: as §1

[10] = test system: PPARg:RXRa DBDmut IVT, anti-RXR (DBD mutation: RXRa K156A/R161A, NR concentration 270 nM, RXRa partner concentration 90 nM)
Outline: as §1

[11] = test system: PPARg:RXRa IVT, anti-PPARg (NR concentration 270 nM, RXRa partner concentration 90 nM)
Outline: as §1

[12] = test system: PPARg DBDmut:RXRa IVT, anti-PPARg (DBD mutation: PPARg1 K132A/R137A, NR concentration 270 nM, RXRa partner concentration 90 nM)
Outline: as §1

[13] = test system: PPARg DBDmut IVT, anti-PPARg (DBD mutation: PPARg1 K132A/R137A, NR concentration 270 nM)
Outline: as §1

[14] = test system: PPARg homodimer (NR concentration 180 nM)
Outline: as §1

[15] = test system: PXR:RXRa (NR concentration 270 nM, RXRa partner concentration 90 nM)
Outline: as §1

[16] = test system: PXR homodimer (NR concentration 270 nM)
Outline: as §1

[17] = test system: RARa:RXR (NR concentration 270 nM, RXRa partner concentration 90 nM)
Outline: as §1

[18] = test system: RARa homodimer (NR concentration 270 nM)
Outline: as §1

[19] = test system: RARb:RXRa (NR concentration 270 nM, RXRa partner concentration 90 nM)
Outline: as §1

| Sequence | PBM binding z-score [1] | PBM binding z-score [2] | PBM binding z-score [3] | PBM binding z-score [4] | PBM binding z-score [5] | PBM binding z-score [6] | PBM binding z-score [7] | PBM binding z-score [8] | PBM binding z-score [9] | PBM binding z-score [10] | PBM binding z-score [11] | PBM binding z-score [12] | PBM binding z-score [13] | PBM binding z-score [14] | PBM binding z-score [15] | PBM binding z-score [16] | PBM binding z-score [17] | PBM binding z-score [18] | PBM binding z-score [19] |
| --- | --- | --- | --- | --- | --- | --- | --- | --- | --- | --- | --- | --- | --- | --- | --- | --- | --- | --- | --- |
| TATACAGGATCAAAGGCCAGAGTACGAATGTCGA | 0.361 | 0.271 | -0.0452 | 0.483 | 1.33 | 2.37 | 3.11 | 1.85 | 2.92 | 0.256 | 1.03 | 0.156 | 0.991 | 1.27 | 0.0724 | 0.338 | 0.0923 | 0.389 | 0.997 |
| CGTCAAAGTTCAAGGTAAAGTAACAGAAAGCAGC | 5.75 | 5.37 | 2.35 | 0.837 | 4.4 | 4.51 | 5.07 | 2.5 | 3.89 | 0.433 | 1.82 | 0.69 | 0.346 | 2.5 | 3.99 | 2.2 | 3.47 | 1.3 | 4.95 |
| AGTCAAAGTTCACTAGGTTACGTAAGATTCAGCT | 4.92 | 5.44 | 3.95 | 1.5 | 4.85 | 7.41 | 6.74 | 4.4 | 5.88 | 3.75 | 5.6 | 1.8 | 1.2 | 1.99 | 4.58 | 4.84 | 4.08 | 2.05 | 4.93 |
| GCTTACGGGTCAAAGGTTAAAGCATGAATAGAAT | 7.68 | 6.08 | 0.955 | 0.412 | 7.2 | 11.8 | 9.59 | 9.12 | 10.3 | 4.74 | 6.3 | 1.36 | 2.46 | 1.69 | 6.29 | 0.364 | 8.66 | 0.51 | 4.94 |
| ACTCGGAGGACAAAGGTGAGAGCTACGCCAGTGA | 0.567 | 0.58 | -0.14 | -0.434 | 2.81 | 4.53 | 5.16 | 3.49 | 5.42 | 0.595 | 2.19 | -0.781 | -0.86 | 0.6 | 0.477 | -0.385 | 1.24 | -0.258 | 2.37 |
| CCTACTGGGCCACGAAAGGTGATTGATTCAGTGA | -0.0481 | 0.0469 | -0.496 | -0.883 | 1.75 | 2.08 | 1.68 | 0.232 | 0.958 | 5.14 | 5.37 | -0.117 | -0.709 | 0.352 | 0.0244 | -0.433 | 0.698 | -0.285 | 0.929 |
| ACTAGTTGGTCAGCTGAGGTCACACAAAATTCGG | 4.18 | 3.22 | 2.26 | 0.719 | 3.85 | 1.45 | 2.46 | 0.399 | 1.64 | 1.6 | 2.89 | 0.792 | 0.409 | 3.4 | 5.63 | 2.18 | 4.78 | 1.17 | 3.87 |
| CTCGAAAGGGCGTGCTCAGGTGAGTATACCAAAC | 0.538 | 0.109 | -0.329 | -0.824 | 0.533 | -0.312 | 0.0309 | -0.439 | -0.22 | -0.316 | 0.335 | -0.537 | -0.0248 | -0.194 | -0.0546 | 0.0968 | 0.278 | -0.187 | 1.37 |
| CGTCAAAGTTAAAGGTAACGTAACAGAAAGCAGC | 0.0396 | 0.253 | -0.0511 | -0.0705 | 1.46 | 1.59 | 2.59 | 0.527 | 1.65 | 0.379 | 1.17 | 0.513 | 0.594 | 0.332 | 0.394 | 0.0362 | 0.981 | 0.438 | 1.02 |
| ACTCGGAGGACAAAGGTAAGAGCTACGCCAGTGA | -0.107 | -0.113 | -0.383 | -0.762 | 1.12 | 2.52 | 3.87 | 1.74 | 3.83 | 0.286 | -0.0365 | -0.619 | -1.09 | 0.21 | -0.339 | -0.386 | -0.0753 | -0.128 | 1.17 |
| GCTTACGGGTCAAAAGTTATAGCATGAATAGAAT | 5.09 | 3.43 | 0.0533 | 0.409 | 5.64 | 6.49 | 6.55 | 4.03 | 6.2 | 3.77 | 3.87 | 1.08 | 1.18 | 1.4 | 2.94 | 0.168 | 3.7 | 0.546 | 3.16 |
| ATCGAAAGGTCGAGTTGAGTATAGAGAAAGGGAA | 4.54 | 3.84 | 0.29 | 1.04 | 4.32 | 2.44 | 2.9 | 0.961 | 2.07 | -0.0281 | 1.21 | 0.792 | 0.196 | 1.65 | 2.74 | 0.316 | 3.29 | 0.834 | 3.88 |
| CCTTACGGGTCACTGACAGCTTATAGCATTTGGA | 5.14 | 3.38 | 0.0209 | -0.0269 | 4.99 | 4.12 | 4.15 | 1.74 | 3.11 | 3.83 | 3.59 | 0.471 | 0.264 | 2.05 | 2.79 | -0.111 | 3.44 | 1.14 | 3.84 |
| CCTACTGGGCCGAGGTCATTGATCAGTCAAAGCA | 4.08 | 3.71 | 1.15 | -0.228 | 3.96 | 3.02 | 3.38 | 0.749 | 2.52 | 1.55 | 2.71 | -0.758 | -1.27 | 2.05 | 4.62 | 2.49 | 4.33 | -0.11 | 3.19 |
| CCTAGTTGGTCAAGGTCCCACACGCTATAGGTAC | 0.27 | 0.395 | 0.55 | -0.02 | 0.398 | 0.782 | 0.497 | -0.0168 | 0.409 | 1.11 | 1.17 | -0.0918 | 0.474 | 1.59 | 0.0607 | 0.41 | 0.436 | 0.884 | 1.29 |
| CCTACTGGGCCACTCAGAGGTCATTGATCATATG | 2.81 | 4.09 | 4.52 | 0.238 | 3.98 | 3.57 | 3.49 | 1.52 | 2.96 | 5.13 | 5.18 | -0.186 | -0.561 | 1.94 | 5.1 | 1.83 | 4.46 | 0.374 | 3.28 |
| TAGCCTCGGTCATTCAGGGGCCAGTATAGAAAGC | 1.19 | 1.14 | 0.485 | 0.157 | 0.242 | -0.061 | -0.248 | -0.569 | -0.514 | -0.712 | 0.476 | 0.246 | -0.322 | 0.0789 | -0.0122 | -0.574 | 0.667 | -0.375 | 2.68 |
| ACTTACGGGTCAACGACGTTATAGCACGCGTATA | 6.03 | 3.91 | 0.144 | 0.83 | 5.66 | 5.3 | 5.09 | 1.83 | 3.59 | 3.06 | 3.74 | 1.35 | 0.774 | 1.67 | 3.19 | -0.178 | – | 0.684 | 4.07 |
